Compounds with a hit are over-represented: about 14% of the library has one in this group of screens.
Pf growth 96h = P. falciparum growth inhibition at 96 hour, primary screen for plastid delayed-death inhibitors. P. falciparum luciferase reporter growth, 96 h. Potency, µM (highest dose often 28.7 µM), actives largely listed as inhibitors. 6.9% of 320,000 active
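Cell-based qHTS: luciferase-tagged P. falciparum in erythrocytes (2% hematocrit, 0.05% parasitemia final) incubated with compounds for 96 hours, 37 C, 5% CO2; luciferase detection reagent then added and luminescence measured.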
Sm TGR inh = inhibitors of Schistosoma mansoni thioredoxin glutathione reductase; purified TGR, DTNB reduction, TNB absorbance 405 nm; 3% of 360,000 active; Potency, µM (top dose mostly 114 µM), most hits filed as inhibitors; Q962Y6; further: nearly all actives have a fitted effect of over 60% in size
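TGR 20 nM + NADPH 100 uM (dispensed conc.), cpd preinc 15 min RT; start with NADPH (500 uM addition) then DTNB (15 mM addition). Kinetic TNB absorbance, 405 nm filter. Four-parameter Hill fit across titration.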
FBPA Giardia inh = inhibitors of Giardia lamblia fructose-1,6-bisphosphate aldolase; purified Giardia FBPA; 0.71% of 290,000 active; Potency, µM (doses to about 59.6 µM), usual class: inhibitors; AID 2451; further: nearly all actives have a fitted effect of over 55% in size
Target sequence (A8B2U2 whole entry, looked up): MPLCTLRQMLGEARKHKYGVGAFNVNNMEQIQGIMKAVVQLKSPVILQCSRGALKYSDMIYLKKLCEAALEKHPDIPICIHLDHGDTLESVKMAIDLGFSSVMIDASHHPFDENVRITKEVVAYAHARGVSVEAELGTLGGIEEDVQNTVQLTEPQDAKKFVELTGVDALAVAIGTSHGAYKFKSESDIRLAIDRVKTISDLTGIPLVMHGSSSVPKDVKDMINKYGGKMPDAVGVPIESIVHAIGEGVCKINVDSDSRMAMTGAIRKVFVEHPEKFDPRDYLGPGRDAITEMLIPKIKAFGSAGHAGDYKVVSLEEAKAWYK
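Giardia FBPA (40 nM reagent) was preincubated 10 min at RT with compound (up to 57.5 uM final), then substrate plus GAPDH/TPI/NAD/arsenate coupling system with diaphorase/resazurin was added; resorufin fluorescence (525/598 nm) was read after 20 min.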
HCMV inh = blocks human cytomegalovirus replication; HFF cells, HCMV-luciferase reporter, 72 h; stronger effect = lower value; activity change, negative = inhibition, % at 57.5 µM; 4.5% of 410,000 active; in the data active means activity change below about -60%; inconclusive means no clear call, values can overlap the other calls; inactive means above about -39%
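Luciferase read-out from HCMV-luciferase-infected HFFs (MOI 1 PFU/cell) 72 h post infection at 37C; compounds added after 16 h cell attachment; activity normalized between buffer-only basal and Salinomycin (10uM) inhibitor controls.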
Pf growth 48h = P. falciparum growth inhibition at 48 hours (one generation); P. falciparum luciferase growth in erythrocytes, 48 h; Potency, µM (series often up to 28.7 µM), hits mostly inhibitors; AID 504832; 5.9% of 310,000 active
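A one-generation exposure of luciferase-tagged malaria parasites in RPMI 1640/Albumax erythrocyte culture, 37 C and 5% CO2. Inhibition is inferred from decreased luminescence after adding detection reagent.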
Each line names hits and unclear results; the compound was inactive in the other large screens. Unless noted, the call rests on the fitted dose curve; in most records, active means well fitted curve in the direction sought with a large enough effect; inconclusive means small, poorly fitted or top-dose-only effect, or another doubt; inactive means no such curve, though single readings can be large; an effect the other way counts as inactive or inconclusive.

C/C(CC(=O)Nc1ccc(Cl)c(C(F)(F)F)c1)=N\NC(=O)c1cc2ccccc2cc1O	Pf growth 96h inconclusive, Pf growth 48h inconclusive
O=C(Oc1c(CN2CCOCC2)cc(Cl)c2cccnc12)c1ccccc1Cl	Pf growth 96h 1.3µM, FBPA Giardia inh inconclusive, HCMV inh -98, Pf growth 48h inconclusive
CC1CCN(c2ccccc2NC(=O)c2ccc([N+](=O)[O-])o2)CC1	Pf growth 48h inconclusive (no result: FBPA Giardia inh)
CCCCCOc1ccc(Br)cc1CSC(=N)N	Pf growth 96h inconclusive, HCMV inh -98, Pf growth 48h 10µM
CN1CCCC(OC(=O)c2ccc(S(=O)(=O)N(C)C)cc2)C1 (centres undefined)	none
O=C(N/N=C/c1ccc(Cl)cc1)c1sccc1OCc1ccc(F)cc1	Pf growth 96h 9.3µM, Pf growth 48h inconclusive
CCC1CCCCN1C(=O)COC(=O)c1cc2ccccc2cc1O (centres undefined)	none (no result: Pf growth 48h)
O=C(/C=C/c1ccc(Br)o1)OCc1nc2ccsc2c(=O)[nH]1	Sm TGR inh 45µM (no result: FBPA Giardia inh, HCMV inh)
COC(=O)c1[nH]nc(C(=O)OC(C)(C)C)c1-c1ccccc1	Sm TGR inh 22µM
CC(C)CC(N)c1csc(NC(=O)c2cc(C(C)(C)C)nn2Cc2ccccc2)n1 (centres undefined)	HCMV inh -96 (no result: Pf growth 96h, Sm TGR inh, FBPA Giardia inh, Pf growth 48h)
Cc1ccc(S(=O)(=O)N2CCOCC2)cc1NC(=O)COc1ccc2c(C)cc(=O)oc2c1	Pf growth 96h 9.3µM, Pf growth 48h inconclusive (no result: FBPA Giardia inh)
COCC(=O)N1CCC2(CCN(Cc3ccccc3)CC2)CC1	none (no result: Pf growth 96h, Sm TGR inh, HCMV inh, Pf growth 48h)
COc1ccccc1CNC(=O)CCC(=O)N1Cc2ccccc2Oc2ncccc21	none (no result: Pf growth 96h, FBPA Giardia inh, Pf growth 48h)
COc1cc([N+](=O)[O-])ccc1NC(=O)CSc1n[nH]c(C(C)C)n1	Pf growth 96h inconclusive, Pf growth 48h inconclusive
CN(C)CCCCCCCCCCC(=O)/C=N/O	none (no result: Pf growth 96h, Sm TGR inh, FBPA Giardia inh, Pf growth 48h)
CCCCOc1ccc(C(=O)NC)cc1	none (no result: Pf growth 96h)
COc1ccc(N(CCCN2C(=O)c3cccc4cccc(c34)C2=O)C(=O)c2cccnc2)cc1	Pf growth 48h inconclusive
CCC(C)NC(=O)CN(c1cc(Cl)ccc1OC)S(C)(=O)=O (centres undefined)	none
NC(N)=NS(=O)(=O)c1ccc(NC(=S)NC(=O)/C=C/c2ccco2)cc1	none
CCOC(=O)C1CCN(C(=O)CN(c2ccc(OC)cc2)S(=O)(=O)c2c(C)nn(C)c2C)CC1	Pf growth 96h 7.4µM (no result: Pf growth 48h)
FC(F)(F)c1ccc(Nc2cc3c(cn2)ncn3CC2CC2)cc1	none (no result: Pf growth 96h, Sm TGR inh, FBPA Giardia inh, Pf growth 48h)
CC(NC(=O)C1CCCN1C(=O)CN)C(=O)O (centres undefined)	none (no result: Pf growth 96h, Sm TGR inh, HCMV inh, Pf growth 48h)
COC(=O)[C@]12CCCCC=C1N(CCc1ccc(OC)c(OC)c1)C(=O)[C@H](CC(=O)NCCc1ccccc1OC)C2	none (no result: Pf growth 96h, Sm TGR inh, FBPA Giardia inh, Pf growth 48h)
Cc1ccc(S(=O)(=O)N/N=C\c2ccccc2OCc2ccccc2)cc1	HCMV inh -74.4
Cc1ccccc1Cn1cccc(C(=O)Nc2nc3ccccc3s2)c1=O	HCMV inh -71 (no result: Pf growth 96h, FBPA Giardia inh, Pf growth 48h)
O=C(Nc1ccccc1)C(=O)c1cn(CC(=O)N2CCCCC2)c2ccccc12	Pf growth 96h 10µM
Cn1c(=O)c2c(nc(CN3CCN(Cc4ccccc4)CC3)n2CCN2CCOCC2)n(C)c1=O	Sm TGR inh 39.8µM (no result: Pf growth 96h)
COc1ccc(-c2cc(C(=O)Oc3ccc(C)cc3)c3ccccc3n2)cc1	none (no result: Pf growth 96h, FBPA Giardia inh, Pf growth 48h)
O=S(=O)(Nc1nc2ccccc2nc1Nc1ccccc1Br)c1ccccc1	none (no result: Pf growth 96h, FBPA Giardia inh, Pf growth 48h)
COc1ccc(OC)c(N/C(C)=C/C(=O)c2ccccc2)c1	none
COc1ccccc1NC(=O)Cn1nnc(-c2ccccc2NS(=O)(=O)c2ccccc2)n1	HCMV inh -67, Pf growth 48h inconclusive
Nc1ncnc2c1C1(CCCCC1)Cc1ccccc1-2	Pf growth 96h 8.3µM, HCMV inh inconclusive
COc1cccc(NC(=O)N2CCCC2C(=O)NCc2ccccc2)c1 (centres undefined)	none
O=C(C(=O)N1CCCCC1)c1cn(CC(=O)N2CCCCCC2)c2ccccc12	Pf growth 96h 12µM, Pf growth 48h inconclusive (no result: FBPA Giardia inh)
